# ± gives the standard deviation of the averaged measurements.
# Experiments:
# Experiment in all cases: promoter activity interaction Z-score (Lux/OD deviation from empty-vector control); higher = stronger promoter induction by the compound
# [1] = system: E. coli BW25113 robp lux reporter
# In short: (§1)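 Four 1:2 dilutions of each compound were tested in biological duplicates on E. coli BW25113 carrying low-copy luxCDABE promoter reporters, either wild type or deleted for one of three genes. Cultures of 40 µl LB Lennox in 384-well plates were kept at 37°C and read for OD600 and luminescence every 30 min for 12 h. Integration windows were 0–8 h for wild type and 1–9 h for deletion strains, and wells under 10% of the median growth value were discarded. The score is a Z-transformed residual of growth-normalised luminescence relative to a control fit.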
# [2] = system: E. coli BW25113 soxSp lux reporter
# In short: as §1
# [3] = system: E. coli BW25113 tolCp lux reporter
# In short: as §1
# [4] = 0.02 µg/ml, genetic background: wild type
# [5] = 0.02 µg/ml, genetic background: ΔmarA
# [6] = 0.02 µg/ml, genetic background: Δrob
# [7] = 0.02 µg/ml, genetic background: ΔsoxS
# [8] = 0.04 µg/ml, genetic background: wild type
# [9] = 0.04 µg/ml, genetic background: ΔmarA
# [10] = 0.04 µg/ml, genetic background: Δrob
# [11] = 0.04 µg/ml, genetic background: ΔsoxS
# [12] = 0.079 µg/ml, genetic background: wild type
# [13] = 0.079 µg/ml, genetic background: ΔmarA
# [14] = 0.079 µg/ml, genetic background: Δrob
# [15] = 0.079 µg/ml, genetic background: ΔsoxS
# [16] = 0.16 µg/ml, genetic background: wild type
# [17] = 0.16 µg/ml, genetic background: ΔmarA
# [18] = 0.16 µg/ml, genetic background: Δrob
# [19] = 0.16 µg/ml, genetic background: ΔsoxS
smiles,measurement,setting,value
C[C@@H](O)[C@H]1C(=O)N2C(C(=O)O)=C(SCCNC=N)C[C@H]12 [Imipenem],promoter activity interaction Z-score,[1]; [4],0.863 ± 0.1
same,promoter activity interaction Z-score,[1]; [5],1.42 ± 0.61
same,promoter activity interaction Z-score,[1]; [6],1.13 ± 0.1
same,promoter activity interaction Z-score,[1]; [7],0.38 ± 1.6
same,promoter activity interaction Z-score,[1]; [8],1.42 ± 0.9
same,promoter activity interaction Z-score,[1]; [9],0.964 ± 0.54
same,promoter activity interaction Z-score,[1]; [10],0.862 ± 0.23
same,promoter activity interaction Z-score,[1]; [11],-0.648 ± 0.39
same,promoter activity interaction Z-score,[1]; [12],0.399 ± 0.46
same,promoter activity interaction Z-score,[1]; [13],-0.467 ± 0.12
same,promoter activity interaction Z-score,[1]; [14],-0.0634 ± 0.12
same,promoter activity interaction Z-score,[1]; [15],0.149 ± 0.0074
same,promoter activity interaction Z-score,[1]; [16],0.582 ± 0.12
same,promoter activity interaction Z-score,[1]; [17],-0.0297 ± 0.2
same,promoter activity interaction Z-score,[1]; [18],0.845 ± 0.3
same,promoter activity interaction Z-score,[1]; [19],0.155 ± 0.23
same,promoter activity interaction Z-score,[2]; [4],0.0906 ± 0.0094
same,promoter activity interaction Z-score,[2]; [5],-0.0591 ± 0.084
same,promoter activity interaction Z-score,[2]; [6],0.0225 ± 0.12
same,promoter activity interaction Z-score,[2]; [7],-0.179 ± 0.12
same,promoter activity interaction Z-score,[2]; [8],0.124 ± 0.076
same,promoter activity interaction Z-score,[2]; [9],0.161 ± 0.03
same,promoter activity interaction Z-score,[2]; [10],0.187 ± 0.23
same,promoter activity interaction Z-score,[2]; [11],-0.163 ± 0.26
same,promoter activity interaction Z-score,[2]; [12],0.146 ± 0.15
same,promoter activity interaction Z-score,[2]; [13],-0.0799 ± 0.11
same,promoter activity interaction Z-score,[2]; [14],-0.00226 ± 0.029
same,promoter activity interaction Z-score,[2]; [15],0.121 ± 0.18
same,promoter activity interaction Z-score,[2]; [16],0.0824 ± 0.27
same,promoter activity interaction Z-score,[2]; [17],-0.0185 ± 0.033
same,promoter activity interaction Z-score,[2]; [18],-0.0171 ± 0.17
same,promoter activity interaction Z-score,[2]; [19],0.177 ± 0.52
same,promoter activity interaction Z-score,[3]; [4],0.541 ± 0.2
same,promoter activity interaction Z-score,[3]; [5],0.817 ± 0.21
same,promoter activity interaction Z-score,[3]; [6],-0.144 ± 0.41
same,promoter activity interaction Z-score,[3]; [7],-0.241 ± 0.51
same,promoter activity interaction Z-score,[3]; [8],0.146 ± 1.3
same,promoter activity interaction Z-score,[3]; [9],0.917 ± 0.58
same,promoter activity interaction Z-score,[3]; [10],1.47 ± 0.4
same,promoter activity interaction Z-score,[3]; [11],-1.38 ± 0.5
same,promoter activity interaction Z-score,[3]; [12],0.00539 ± 0.13
same,promoter activity interaction Z-score,[3]; [13],-0.369 ± 0.35
same,promoter activity interaction Z-score,[3]; [14],0.295 ± 0.094
same,promoter activity interaction Z-score,[3]; [15],-0.148 ± 0.41
same,promoter activity interaction Z-score,[3]; [16],-0.803 ± 0.044
same,promoter activity interaction Z-score,[3]; [17],0.117 ± 0.52
same,promoter activity interaction Z-score,[3]; [18],0.323 ± 0.18
same,promoter activity interaction Z-score,[3]; [19],0.105 ± 0.88

# From the supplement of paper PMC12282887
